# Shown are actives, neighbours in structure and some others; about 9.8% of the full set was active somewhere.
# CBFb-RUNX1 inh: inhibitors of human CBF-beta and RUNX1 interaction | Q01196+Q13951 | AlphaScreen CBFb-His/RUNX1-biotin binding, biochemical | Potency, µM (doses to about 59.8 µM), for the others: top-dose activity, negative = inhibition, most hits filed as inhibitors | 230,000 tested, under 10 active | AID 1477; active means well fitted curve in the direction sought with a large enough effect; inconclusive means small, poorly fitted or top-dose-only effect, or another doubt; inactive means no such curve, though single readings can be large; an effect the other way counts as inactive or inconclusive; further: % of control where 0% means no effect
#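 Read-out: AlphaScreen. Format: His-CBF-beta with biotinylated RUNX1 (30 nM each) preincubated 20 min, compound 15 min, Ni-chelate plus streptavidin beads 90 min; room temperature throughout.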
# HPGD inh: inhibitors of human 15-hydroxyprostaglandin dehydrogenase (HPGD) | Potency, µM, without a hit: at the top dose activity change, negative = inhibition, most hits filed as inhibitors | P15428 | purified HPGD, NADH fluorescence kinetic, PGE2 substrate | 4.3% of 150,000 active; further: potency means the concentration at half of the fitted maximal effect; on the % scale 0 is the no-effect control and ±100 the full control effect
# Target sequence (P15428 whole entry, looked up): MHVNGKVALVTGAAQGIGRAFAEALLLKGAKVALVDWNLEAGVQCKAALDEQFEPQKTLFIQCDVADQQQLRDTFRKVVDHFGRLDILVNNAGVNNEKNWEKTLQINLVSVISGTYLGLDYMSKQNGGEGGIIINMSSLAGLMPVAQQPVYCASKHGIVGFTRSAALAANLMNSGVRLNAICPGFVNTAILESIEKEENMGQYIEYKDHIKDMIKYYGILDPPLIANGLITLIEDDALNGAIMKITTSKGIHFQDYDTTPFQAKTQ
#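 NADH formation kinetics: reaction with 30 uM PGE2 and 1 mM NAD+ (final), 20 nM enzyme, Tris-HCl pH 8 with Tween 20, after 15 min compound preincubation at room temperature. Fluorescence change, last versus first of five reads.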
# KDM4E inh: JMJD2E (human) inhibition. JMJD2E catalytic domain, FDH-coupled NADH fluorescence (FDH is formaldehyde dehydrogenase). Potency, µM (highest dose often 57.1 µM), for inactives: at the highest dose activity change, negative = inhibition, hits mostly inhibitors. 1.6% of 230,000 active. B2RXH2. AID 2147;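 further: potency means the concentration at half of the fitted maximal effect; 0% = wells with enzyme and -100% = buffer wells without enzyme; nearly all actives have a fitted effect of over 50% in size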
# Target sequence (B2RXH2 1-337 limits assumed): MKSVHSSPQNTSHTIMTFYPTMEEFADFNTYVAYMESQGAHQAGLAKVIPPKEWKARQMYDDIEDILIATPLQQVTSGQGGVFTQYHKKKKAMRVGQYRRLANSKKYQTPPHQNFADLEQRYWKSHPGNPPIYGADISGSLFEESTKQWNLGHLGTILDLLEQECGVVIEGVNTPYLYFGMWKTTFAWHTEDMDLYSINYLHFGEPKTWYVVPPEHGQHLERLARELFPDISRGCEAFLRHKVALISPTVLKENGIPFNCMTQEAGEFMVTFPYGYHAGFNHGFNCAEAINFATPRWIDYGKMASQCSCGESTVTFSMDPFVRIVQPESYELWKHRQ
# HTT aggregate: reduces HttQ103-GFP aggregates in PC12 cells; 1.1% of 220,000 active; PC12 HttQ103-GFP aggregates, Acumen cytometry, 40 h; Potency, µM (highest dose often 46.1 µM), for the others: at the highest dose activity change, negative = inhibition, usual class: inhibitors; active means well fitted curve in the direction sought with a large enough effect; inconclusive means small, poorly fitted or top-dose-only effect, or another doubt; inactive means no such curve, though single readings can be large; an effect the other way counts as inactive or inconclusive; further: potency means the concentration at half of the fitted maximal effect; on the % scale 0 is the no-effect control and ±100 the full control effect; nearly all actives have a fitted effect of over 60% in size
#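 Quantitative HTS on tebufenozide-induced (100 nM) PC12 cells stably expressing polyQ103 Huntingtin exon 1–GFP. Reduction of bright GFP aggregates, detected by laser scanning cytometry after lysis, identified actives across the titration.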
# ALDH1A1 block: ALDH1A1 (human) enzyme inhibition; Purified ALDH1A1, NADH fluorescence, propionaldehyde substrate; Potency, µM (series often up to 75.3 µM), without a hit: at the top dose activity, negative = inhibition, usual class: inhibitors; 7.3% of 220,000 active;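 further: potency means the concentration at half of the fitted maximal effect; plate controls were no enzyme wells and a reference inhibitor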
# HTT ATP protect: cytoprotection in Huntington HTT-Q103 PC12 cell model; Potency, µM (top dose mostly 56.4 µM), without a hit: cytoprotection (ATP increase), hits mostly activators; PC12 HTT-Q103 induced, cytoprotection, ATP luminescence, 40 h; 0.14% of 230,000 active; active means well fitted curve in the direction sought with a large enough effect; inconclusive means small, poorly fitted or top-dose-only effect, or another doubt; inactive means no such curve, though single readings can be large; an effect the other way counts as inactive or inconclusive; further: potency means the concentration at half of the fitted maximal effect; % of control where 0% means no effect; nearly all actives have a fitted effect of over 45% in size
#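 Readout: ATPlite luminescence (ATP level). Model: stable PC12, inducible Htt exon1 Q103-GFP. Inducer: tebufenozide, 100 nM final. Compounds: dose series. No G418 in medium.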
# * = called active by the depositor; ? = inconclusive; nt = no result given; [ ] = remark or other dose. Unless noted, the call rests on the fitted dose curve; in most records, active means well fitted inhibition curve with a large enough effect (not every such curve was filed as active); inconclusive means small, poorly fitted or top-dose-only effect, or another doubt; inactive means no such curve, though single readings can be large or run the other way.
SMILES,CBFb-RUNX1 inh,HPGD inh,KDM4E inh,HTT aggregate,ALDH1A1 block,HTT ATP protect
CCC1CCCCN1S(=O)(=O)c1ccc(C(=O)Nc2nnc(-c3cccs3)o2)cc1 (stereo unspecified),-21%,-10%,?,11µM*,-1%,28%[10 µM]
CCCCCSc1nnc(-c2ccccc2NC(C)=O)c(=O)[nH]1,5%,nt,8%,7%,9%,2.8µM*
CCOc1cccc(C(=O)NC(=S)Nc2cccc(NC(=O)c3ccccc3Cl)c2)c1,-8%,-27%,1%,3%,1.4µM*,?
Cc1ccc(Nc2cc(=O)oc3ccccc23)c(C)c1,3%,-11%,-8%,-11%,7%,-54%
CCn1c(SCC(=O)Nc2ccccc2)nnc1-c1ccc(S(=O)(=O)N2CCOCC2)cc1,3%,-13%,-1%,6%,?,4%[10 µM]
CCn1cc(C(=O)O)c(=O)c2cnc(N3CCN(C(=S)Nc4ccccc4Cl)CC3)nc21,7%,nt,-14%,4%[9.22 µM],nt,2%[10 µM]
Cc1nnc(NC(=O)CCC(=O)N2CCN(CCc3ccccc3)CC2)s1,0%,-6%,5%,-1%[9.22 µM],3%,-8%
O=C(CCSCc1ccc(Cl)cc1)NCc1ccco1,0%,nt,-4%,-8%,10%,?
CCOC(=O)C1(CC)NC(c2cccc(F)c2)C2C(=O)N(CC)C(=O)C21 (stereo unspecified),5%,-2%,-4%,6%,5%,19%[1.9 µM]
O=C(CNC(=O)c1ccccc1Br)N/N=C/c1ccc(O)cc1,-6%,nt,10%,12%,?,-3%[10 µM]
CCOC(=O)c1ccc(NS(=O)(=O)c2ccc(SC)cc2)cc1,3%,-13%,2%,-5%,?,1%
Cc1nc(-c2ccc(NS(C)(=O)=O)cc2)cs1,-2%,16µM*,6%,3%,12%,-26%[0.074 µM]
CCOC(=O)c1c(/N=C/C2C(=O)CC(C)(C)CC2=O)sc2c1CCCC2,5%,nt,-1%,19%,8.9µM*,-14%
CC1CCc2nc(NC(=O)CN3CCN(Cc4ccc5c(c4)OCO5)CC3)sc2C1 (stereo unspecified),5%,-18%,5%,-20%,14µM*,-21%[0.074 µM]
Cc1ccc(Cn2c(SCC(=O)N3CC(=O)Nc4ccccc43)nc3ccccc3c2=O)cc1,-3%,nt,0%,10%,?,20%[10 µM]
O=C(CCN1C(=O)C2C3C=CC(C3)C2C1=O)N1CCN(c2cccc(Cl)c2)CC1 (stereo unspecified),-2%,-13%,-2%,-7%,7.9µM*,-22%
CC(=O)N1c2c(cc(Br)cc2S(=O)(=O)N2CCN(C(=O)c3ccco3)CC2)CC1C (stereo unspecified),-1%,14µM*,-8%,15%,-8%,22%[10 µM]
CCN(CC)c1ccc2cc(C(N)=O)c(=O)oc2c1,-3%,?,-5%,25%,?,-2%[10 µM]
Cc1cccc(N=N/C(=C\O)C(=O)c2cccs2)c1,?,nt,-2%,-30%,8.9µM*,-12%[10 µM]
CC(C)(C)NC(=S)NNC(=O)[C@H]1C[C@@H]1c1ccccc1,0%,nt,12%,11%[9.22 µM],nt,27%[10 µM]
O=C(O)C1CSC(c2coc3ccccc3c2=O)N1 (stereo unspecified),4%,-19%,?,-9%,?,9%[10 µM]
CC(C)(C)NC(=O)Cc1ccc(Cl)c(Cl)c1,-6%,nt,-3%,-4%,-2%,2%
Cc1ccc2cc(CCNC(=O)c3ccc(Br)o3)c(=O)[nH]c2c1,1%,28µM*,-16%,10%,?,-19%
COC(=O)/C=C/c1cc(O)ccc1O,4%,nt,nt,nt,28µM*,-82%
NC(=O)CC(NC(=O)Cc1ccc(Br)cc1)c1ccc(N2CCN(c3ccc(F)cc3)CC2)c([N+](=O)[O-])c1 (stereo unspecified),-25%,nt,-14%,8%[9.22 µM],nt,17%[10 µM]
SMILES,CBFb-RUNX1 inh,HPGD inh,KDM4E inh,HTT aggregate,ALDH1A1 block,HTT ATP protect
COc1ccc2c(c1)OC/C(=C\c1ccc(OC)c(O)c1)C2=O,-15%,11µM*,20µM*,nt,5.6µM*,6.3µM*
Cc1onc(C(=O)N2CCOCC2)c1[N+](=O)[O-],-1%,nt,2%,18%,25µM*,?
O=Cc1ccc(CO)o1,1%[21.7 µM],-10%,nt,nt,?,2%
CCOC(=O)C1CCCN(C2CC(=O)N(c3ccc(NC(C)=O)cc3)C2=O)C1 (stereo unspecified),3%,nt,-10%,17%,32µM*,-9%
O=C(CN1C(=O)NC2(CCCC2)C1=O)N1CCN(C(=O)c2ccco2)CC1,-2%,-13%,6%,-22%,-8%,12%[10 µM]
COc1ccccc1N1CCN(CC(=O)Nc2ccc(-n3cnnn3)cc2)CC1,3%,nt,?,8%,5%,-18%
NC(=O)c1cc[n+](CC(=O)c2ccc(NC(=O)c3ccccc3)cc2)cc1,5%,nt,13µM*,27%,4.5µM*,-2%
CC(=O)Nc1cccc(C(=O)/C=C/c2ccc(C)cc2)c1,-3%,-6%,9%,7%,-2%,5%[10 µM]
N#CC1=C(SCc2ccccc2)NC(=O)CC1c1ccco1 (stereo unspecified),-5%,-28%,-7%,1%,22µM*,-4%
Cc1ccccc1-n1c(SCC(=O)c2cc(C)n(C)c2C)nnc1-c1cccnc1,?,25µM*,-7%,12%,?,-3%[10 µM]
O=C(Cn1nnc(-c2cccs2)n1)N1CCOCC1,6%,nt,1%,-2%,16%,-28%
CC1=CC(C)(C)N(C(=O)CSc2ncn[nH]2)c2ccccc21,-1%,-7%,-1%,19%,13µM*,19%[10 µM]
Cc1ccccc1NC(=S)NCc1ccc(Cl)cc1,1%,16µM*,-3%,25%,?,12%[10 µM]
